Screens from PubChem.
Only some compounds are listed: those with a hit (about 2.4% of all), similar ones and a draw of the others.
D2 ag-1: Beta-Arrestin HTS for Positive Allosteric Modulators of the Human D2 Dopamine Receptor: Agonists; D(2) dopamine receptor (Homo sapiens), P14416; DiscoveRx PathHunter D2 beta-arrestin, luminescence, 90 min; 100% = 57 uM dopamine signal; activation, % (concentration not given with the values); 0.084% of 360,000 active; AID 624465, 2012; in the data active means activation above about 40%; inconclusive means between about 15% and that limit
Target sequence (P14416 whole entry, looked up): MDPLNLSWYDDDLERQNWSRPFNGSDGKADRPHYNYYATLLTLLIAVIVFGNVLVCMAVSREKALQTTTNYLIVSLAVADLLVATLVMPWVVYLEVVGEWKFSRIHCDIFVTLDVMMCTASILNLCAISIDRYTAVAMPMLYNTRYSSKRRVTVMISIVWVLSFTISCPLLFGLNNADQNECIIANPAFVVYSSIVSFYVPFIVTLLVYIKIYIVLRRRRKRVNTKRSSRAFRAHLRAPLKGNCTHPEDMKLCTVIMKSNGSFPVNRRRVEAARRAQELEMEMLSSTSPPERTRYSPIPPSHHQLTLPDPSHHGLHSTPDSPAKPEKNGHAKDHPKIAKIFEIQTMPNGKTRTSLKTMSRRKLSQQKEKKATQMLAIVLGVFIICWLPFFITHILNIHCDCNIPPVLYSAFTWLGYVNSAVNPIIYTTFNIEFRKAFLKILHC
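DiscoveRx PathHunter D2 beta-arrestin cells (2,100/well) attached overnight, then compound-stimulated 90 min at 37 C in HBSS/10 mM HEPES/0.1% Tween-20 buffer; beta-galactosidase complementation read by luminescence after 1 h at ambient temperature. Dopamine 57 uM final (EC100) as control.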
D2 PAM-1: HTS Assay for Positive Allosteric Modulators of the Human D2 Dopamine Receptor: Primary Screen for Potentiators. HEK293 T-REx D2, calcium flux, EC20 dopamine potentiation. potentiation, % at 10 µM. 0.34% of 340,000 active. AID 485347, 2010;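 active means potentiation over 3 SD above the plate norm, cut at about 30% in these data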; further: 0% is about no effect
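Using a no-wash calcium dye in inducible, force-coupled HEK293 Trex cells expressing D2, we tracked fluorescence each second for 180 s after compound, then for 180 s after EC20 dopamine to detect augmented signalling.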
D2 ag-2: HTS Assay for Allosteric Agonists of the Human D2 Dopamine Receptor: Primary Screen for Agonists. D(2) dopamine receptor (Homo sapiens), P14416. HEK293 T-REx D2 cells, calcium flux agonist mode. activation, % at 2 µM. 0.53% of 340,000 active. AID 485358, 2010;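 active means activation over 3 SD above normal in the single-dose calcium agonist read, cut at about 30% in these data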; further: 0% is about no effect
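Agonism is scored from calcium flux in a force-coupled, inducible HEK293 cell line expressing D2, read kinetically for 180 s after compound addition against dopamine controls.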
D2 antagonist: HTS Assay for Allosteric Antagonists of the Human D2 Dopamine Receptor: Primary Screen for Antagonists | AID 485344, 2010 | HEK293 TREx D2 cells, calcium flux, dopamine EC80 | inhibition, % at 10 µM | 2% of 340,000 active | D(2) dopamine receptor (Homo sapiens), P14416; in the data active means inhibition above about 30%; inactive means below that, where a call was filed; further: 0% is about no effect
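Calcium mobilization kinetics were recorded at 1 s intervals in tetracycline-induced HEK293 T-REx D2 cells, first for 180 s after compound addition and then 180 s after EC80 dopamine.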
D2 PAM-2: Beta-Arrestin HTS for Positive Allosteric Modulators of the Human D2 Dopamine Receptor: Potentiators. 0.23% of 360,000 active. D(2) dopamine receptor (Homo sapiens), P14416. DiscoveRx D2 beta-arrestin cells, luminescence, 90 min; 100% = 57 uM dopamine signal. potentiation, % (test concentration not listed); in the data active means potentiation above about 50%; inconclusive means mostly about 30% to 49%
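PathHunter beta-arrestin assay in DiscoveRx D2 cells. Compounds were added with an EC20 of dopamine (50 nM final) for 90 min at 37 deg C. Luminescence was read 1 h after detection reagent, with 57 uM dopamine as the EC100 control.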
D3 ag: qHTS of D3 Dopamine Receptor Agonist: D3 Dopamine Receptor B-arrestin Agonist Confirmatory Assay; shares compounds with D2 ag-2; DiscoveRx D3 beta-arrestin cells, luminescence, 90 min; Potency, µM (series often up to 76.9 µM), inactives show top-dose activation, usual class: activators; 4% of 2,300 active;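 further: potency means the concentration at half of the fitted maximal effect; 100% = dopamine control response; nearly all actives have a fitted effect of over 70% in size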
D2 ag-3: qHTS of D3 Dopamine Receptor Agonist: D2 Dopamine Receptor B-arrestin Agonist Counterscreen. shares compounds with D2 ag-2. DiscoveRx PathHunter D2 beta-arrestin, luminescence, 90 min; response scale: percent relative to full dopamine signal. Potency, µM (titrated, usually from 76.9 µM), for the others: at the highest dose activation, most hits filed as activators. 5.9% of 2,300 active; further: potency means the concentration at half of the fitted maximal effect; % of control where 0% means no effect; nearly all actives have a fitted effect of over 70% in size
Active calls of the source: *; ? = inconclusive; / = no result shown. Unless noted, the call rests on the fitted dose curve; in most records, active means well fitted activation curve with a large enough effect; inconclusive means small, poorly fitted or top-dose-only effect; inactive means flat fitted curve, though single readings scatter.

SMILES | D2 ag-1 | D2 PAM-1 | D2 ag-2 | D2 antagonist | D2 PAM-2 | D3 ag | D2 ag-3
COc1cc2c(C(=O)NCCCN3CCN(c4cccc(Cl)c4)CC3)cn(C)c(=O)c2cc1OC | 3 | -26 | 4 | -7 | -31 | / | /
CCOC(=O)C1(C(F)(F)F)N=C(C(F)(F)F)Nc2cc(C)c(C)cc21 (stereo not given) | -1 | -16 | 29 | -9 | 0 | 5% | -6%
CCOC(=O)C1(Cc2cccc(F)c2)CCN(CCCn2cccn2)CC1 | 0 | -22 | 43* | -24 | -23 | -9% | 0%
O=C(Cc1csc(Nc2nc(=S)[nH]c3ccccc23)n1)NCc1ccc(Cl)cc1 | 0 | -16 | 0 | 10 | -1 | / | /
Nc1nc(CN2CCN(c3cccc(Cl)c3)CC2)nc(N2CCCc3ccccc32)n1 | ? | -16 | 42* | 70* | 29 | 16% | ?
CCn1nnc(NC(=O)c2ccc([N+](=O)[O-])o2)n1 | 4 | 10 | 0 | -25 | 14 | / | /
COc1ccc(N2CCN(C(=O)CCCNC(=O)Cn3cnc4sc(C)c(C)c4c3=O)CC2)cc1 | -4 | -22 | 44* | -4 | -8 | -1% | 6%
CSc1ncccc1C(=O)Nc1ccc(OC(F)(F)F)cc1 | -1 | -4 | 1 | -21 | -1 | / | /
C/C(=N\NC(=O)c1nnn(-c2nonc2N)c1-c1ccc2c(c1)OCO2)c1ccccc1 | -4 | 24 | 10 | -58 | 4 | -8% | -7%
O=C(c1ccc(S(=O)(=O)Nc2ccccc2)cc1)N1CCC1 | -2 | 1 | -1 | 1 | -20 | / | /
O=C(Cc1ccc(F)cc1)NCc1ccc2c(c1)CCN2C(=O)c1ccc(F)cc1 | / | 10 | 0 | / | / | / | /
O=C(NCc1ccncc1)c1ccc(NS(=O)(=O)c2ccc(F)cc2)cc1 | 1 | / | / | / | -8 | -3% | -5%
Cc1ccc(S(=O)(=O)NCCc2nnc3ccc(SCc4ccccc4C)nn23)cc1 | / | 4 | -1 | / | / | / | /
COc1cccc(OCC(O)CN2CCN(c3ccc(F)cc3)CC2)c1 (stereo not given) | 1 | -20 | 34* | 80* | -13 | 10% | 3%
Cc1cccc(/C=C2/Sc3ccc(C(=O)N4CCOCC4)cc3NC2=O)c1 | -4 | 2 | 0 | -29 | -3 | / | /
CN1CCN(C(=O)N2c3ccccc3C=Cc3ccccc32)CC1 | -1 | -18 | 54* | -11 | -10 | -4% | -4%
O=C(Nc1ccccc1F)c1ccc(CN2CCN(c3ccccc3)CC2)cc1 | ? | -18 | 85* | 81* | 10 | 16% | 18µM*
Cc1nn(-c2ccc(F)cc2)c(-n2cccc2)c1C(=O)N1CCN(c2ccc(F)cc2)CC1 | / | -6 | -1 | / | / | / | /
Cc1ccc(CN2CCN(CCCc3ccccc3)CC2CCO)cc1 (stereo not given) | -1 | -30 | 53* | 49* | -23 | -2% | 3%
N=C(N)N1CCN(Cc2ccccc2)CC1 | / | -18 | 42* | 20 | / | -5% | -3%
CCOC(=O)C1=CCN(Cc2ccccc2)CC1 | 77* | -17 | 83* | 101* | 13 | 19% | ?
[O-]/[N+](=C/c1ccccc1)c1ccccc1 | -3 | -13 | 0 | -8 | -8 | 2% | -3%
Nc1nnc(SCC(=O)Nc2nccs2)s1 | -3 | -5 | 2 | 5 | 1 | / | /
N#CCCN(C(=O)COC(=O)COc1ccccc1Cc1ccccc1)c1ccccc1 | -2 | -8 | 1 | 7 | 1 | -6% | 0%
COc1cccc(NC(=O)Cn2c(=O)ccc3cc(S(=O)(=O)N4CCC(C)CC4)ccc32)c1 | / | -7 | 1 | / | / | / | /
SMILES | D2 ag-1 | D2 PAM-1 | D2 ag-2 | D2 antagonist | D2 PAM-2 | D3 ag | D2 ag-3
O=C(NCc1ccccc1Cl)C1CCN(S(=O)(=O)c2ccc3c(c2)CCCN3C(=O)C2CCC2)CC1 | / | -7 | / | / | / | / | /
CC1CCCCN1C(=O)CSc1nc2ccccc2nc1Cc1ccc(Cl)cc1 (stereo not given) | / | -2 | 1 | / | / | / | /
Cc1ccc2oc(-c3ccc(C)c(NC(=O)c4ccc(-c5ccccc5[N+](=O)[O-])o4)c3)nc2c1 | / | 1 | 0 | / | / | / | /
CC(C)C(C(=O)Nc1ccc2c(c1)OCCO2)N1C(=O)c2ccccc2C1=O (stereo not given) | -4 | -6 | 1 | -5 | -8 | / | /
O=C(CN1CCN(c2ccccn2)CC1)N1CC(O)CO1 (stereo not given) | 7 | -13 | 29 | 12 | 0 | 21% | 6%
C/C(Cn1cnc([N+](=O)[O-])n1)=N\NC(=O)c1ccccc1O | 7 | 3 | 0 | 0 | -9 | / | /
CCOC(=O)N1CCN(C/C(Cl)=C/c2ccccc2)CC1 | ? | -21 | 49* | 8 | 2 | -1% | 16%
COc1ccc(NC(=O)CCN2CCN(Cc3ccccc3)CC2)c(OC)c1 | 3 | -6 | 12 | 41* | -40 | 20% | 9%
COc1cc(-c2nnc(SCCOc3ccc(Cl)cc3C)o2)cc(OC)c1OC | / | 5 | -2 | / | / | / | /
Nc1cc(=O)nc(SCC(=O)N2CCN(c3ccccc3)CC2)n1-c1ccc(F)cc1 | 0 | -5 | 28 | -19 | -6 | -21% | -1%
Cc1oc(-c2ccc(Cl)cc2)nc1CN1CCCC(C(=O)NCc2ccccc2)C1 (stereo not given) | / | -3 | 0 | / | / | / | /
OCC1(CCOc2ccccc2)CCN(Cc2ccccc2OC(F)F)CC1 | -1 | -17 | 0 | -3 | -25 | / | /
